Assay outcomes as filed in PubChem BioAssay.
A selection: hits, their analogues and other compounds. The true share with any hit is near 4.6%.
Bst PK mod – alters activity of Bacillus stearothermophilus pyruvate kinase | AID 361 | purified pyruvate kinase, luminescence ATP production; ribose 5-phosphate activator present at AC10 | Potency, µM | 1.2% of 51,000 active; in the data active = potency below about 11 µM; inconclusive = mostly about 12 µM to 25 µM;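 the screen sought inhibitors and activators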;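 also: scaled between full activation by ribose 5 phosphate and full inhibition by luteolin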
GBA activity – modulators of human glucocerebrosidase | P04062 | Potency, µM | 1.1% of 48,000 active | purified enzyme, resorufin glucoside fluorescence (screen aimed at inhibitors), 20 min | AID 360; in the data active = potency below about 15 µM; inconclusive = mostly about 16 µM to 33 µM;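 also: the screen sought inhibitors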
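Compounds titrated against 0.2 nM normal enzyme, 30 uM resorufin beta-D-glucopyranoside substrate, citrate/phosphate buffer with taurocholate and tween-20, pH 5.9. Reaction ran 20 min at room temperature; fluorescence (Ex 548/Em 600) gave AC50.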
Hsp90 Hop PPI – changes Hsp90-Hop TPR2A binding signal, up or down. AlphaScreen TPR2A-His6 binding biotin-Hsp90 C-terminal peptide. Potency, µM (titrated, usually from 57 µM), inactives show top-dose activity change, negative = inhibition. 0.44% of 71,000 active. AID 595; active = well fitted curve in either direction with a large enough effect; inconclusive = small, poorly fitted or top-dose-only effect, or another doubt; also: % is scaled to controls: 0 for no effect and ±100 for the full control effect
15-hLO inh – inhibitors of human 15-lipoxygenase (ALOX15); AID 887; purified 15hLO-1, xylenol orange hydroperoxide absorbance; Potency, µM (highest dose often 57.1 µM), inactives show top-dose activity change, negative = inhibition, actives largely listed as inhibitors; P16050; 1.4% of 74,000 active; also: % is scaled to controls: 0 for no effect and ±100 for the full control effect; nearly all actives have a fitted effect of over 55% in size
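Purified human 15hLO-1 (40 nM final) in 25 mM Hepes pH 7.5, 0.01% Triton X-100 was preincubated with compound 15 min at room temperature, then reacted 6 min with 50 uM arachidonic acid; hydroperoxide detected by Fe-XO, 573/405 nm absorbance ratio.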
Tau filament bind – binders of human tau filaments. 2% of 71,000 active. recombinant tau filaments, thioflavin S fluorescence, 15 h; filaments grown with octadecylsulfate alongside compound. P10636. Potency, µM (series often up to 57.1 µM), inactives show at the top dose activity change, negative = inhibition;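 also: % is scaled to controls: 0 for no effect and ±100 for the full control effect; actives lower thioflavin S fluorescence by blocking filaments or displacing dye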
Target sequence (P10636 whole entry, looked up): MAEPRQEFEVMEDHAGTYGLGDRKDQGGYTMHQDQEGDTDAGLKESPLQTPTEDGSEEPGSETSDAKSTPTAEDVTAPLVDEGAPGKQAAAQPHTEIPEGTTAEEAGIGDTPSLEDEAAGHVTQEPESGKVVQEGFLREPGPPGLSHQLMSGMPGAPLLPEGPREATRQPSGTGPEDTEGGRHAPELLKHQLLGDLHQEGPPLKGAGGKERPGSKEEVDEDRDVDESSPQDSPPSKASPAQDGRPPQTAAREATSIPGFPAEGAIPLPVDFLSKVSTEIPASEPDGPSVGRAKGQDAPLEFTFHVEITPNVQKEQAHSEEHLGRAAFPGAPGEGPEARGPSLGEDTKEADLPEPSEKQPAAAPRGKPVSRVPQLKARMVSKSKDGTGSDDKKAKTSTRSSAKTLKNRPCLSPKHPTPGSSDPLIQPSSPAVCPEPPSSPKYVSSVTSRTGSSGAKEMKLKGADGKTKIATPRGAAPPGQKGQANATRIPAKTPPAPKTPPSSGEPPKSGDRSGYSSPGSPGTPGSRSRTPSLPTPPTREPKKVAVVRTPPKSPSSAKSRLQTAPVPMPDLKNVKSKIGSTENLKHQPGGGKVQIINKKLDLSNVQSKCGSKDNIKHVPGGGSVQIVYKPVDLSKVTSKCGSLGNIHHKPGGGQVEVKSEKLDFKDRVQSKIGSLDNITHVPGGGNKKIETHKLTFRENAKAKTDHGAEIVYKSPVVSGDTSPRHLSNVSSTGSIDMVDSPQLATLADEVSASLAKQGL
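Tau 2 uM in ThS buffer dispensed; compound added; 60 uM ODS added (finals 1 uM tau, 30 uM ODS); 15 h 37 C; fluor ex450/em510.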
USP2a inh – blocks human ubiquitin-specific protease USP2a; O75604; USP2a enzymatic assay, qHTS inhibition; Potency, µM (top dose mostly 38.3 µM), without a hit: at the highest dose activity change, negative = inhibition, actives largely listed as inhibitors; 0.1% of 60,000 active; AID 927; also: nearly all actives have a fitted effect of over 60% in size
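USP2 core (20nM final) preincubated 30 min RT with compound, then Ub-PLA2 20nM and NBD C6-HPC 20uM final added; buffer 20mM Tris-HCl pH 8.0, 2mM CaCl2. Fluorescence Ex 460/Em 535 read at 0 and 2.5 h; normalized to NEM.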
The depositor's hits bear a star; i = inactive; ? = inconclusive; / = no result given; [ ] = another dose, or the depositor's remark. Unless noted, calls follow the shape of the dose curve; as a rule, active = well fitted curve in the direction sought with a large enough effect; inconclusive = small, poorly fitted or top-dose-only effect, or another doubt; inactive = no such curve, though single readings can be large; an effect the other way counts as inactive or inconclusive. Potency is read from the fitted curve at half-maximal effect.

SMILES	Bst PK mod	GBA activity	Hsp90 Hop PPI	15-hLO inh	Tau filament bind	USP2a inh
O=S(=O)(O)c1cc(S(=O)(=O)O)c2c(N=Nc3cccc4ccccc34)c(O)ccc2c1	/	/	?	-6%[11.4 µM]	4µM*	/
O=c1c2ccccc2nc2n1CCCCC2	>57	>77	-5%	10%	6%	0%
N[C@@H](CCCP(=O)(O)O)C(=O)O	/	/	0%	2%[25.6 µM]	29%	/
COc1ccc(C(=O)n2nnc3ccccc32)cc1Br	>57	>77	0%	-8%	2%	-16%
COc1ccc2[nH]c(C(=O)O)c(NS(=O)(=O)c3ccc(OC)c(OC)c3)c2c1	/	>77	-13%	-22%	20µM*	2%
Cc1cccc(NC(=O)Cn2nnc(-c3cccs3)n2)c1C	>57	>77	?	-9%	13µM*	10%
O=C(COC(=O)c1ccc(=O)n(Cc2ccccc2)n1)Nc1ccc2c(c1)OCCO2	>57	>77	-7%	?	-15%	-1%
COC(=O)c1ccc2c(c1)NC(=O)C1CCCN21 (stereo unspecified)	/	/	-8%[2.3 µM]	7.9µM*	-21%	/
Cn1c(=O)[nH]c(=O)c2c1nc(N1CCCCCC1)n2CCN1CCCCCC1	>57	11*	-1%	8%	7%	/
Cn1c(/N=C/c2c[nH]c3ccccc23)nc2ccccc21	0.3*	?	-12%	-7%	20%	21%
O=c1c2ccccc2nc2n1CCC2	>57	>77	?	3.2µM*	2%	?
O=c1cnc2cnc(N3CCNCC3)nc2n1Cc1ccc(F)cc1	/	/	-3%	7%	0%	26%
Cc1ccc2c(c1)c1cccc3c1n2CCN3CCC(N)=O	/	/	?	13µM*	5µM*	28%
COc1ccc2c(c1)nc1n2CN(CC2CCCO2)CN1Cc1ccccc1 (stereo unspecified)	>57	>77	-3%	6%	-2%	9%
Cn1nnnc1SCC1=C(C(=O)O)N2C(=O)[C@@H](NC(=O)[C@@H](O)c3ccccc3)[C@@H]2SC1	/	/	-5%[26 µM]	-2%[25.6 µM]	-3%[25.6 µM]	-8%[17.1 µM]
CCCn1nnc(NC(=O)c2ccc(Cl)cc2Cl)n1	>57	>77	4%	0%	0%	2%
CN1Cc2cc(C(=O)c3cc(Cl)cc(CSc4ncccn4)c3O)cnc2NC1=O	>57	i	-6%	-18%	16µM*	13%
Cc1cc(C)n(-c2ccc(C(=O)OCC(=O)c3ccc(Br)s3)cc2)n1	>57	>77	-2%	-10%	13µM*	49%
Cc1cccc(NC(=O)c2ccccc2C(=O)O)c1	/	>77	-2%	5%	-8%	4%
CCc1ccccc1N1CCN(S(=O)(=O)c2ccc(F)c(C)c2)CC1	/	>77	?	-9%	-22%	-11%
O=C(Nc1ccc2nc(-c3cccs3)[nH]c2c1)c1cccs1	10*	i	-6%	-10%	76%	24%
Cc1ccc(CNc2ccc(O)cc2)cc1	>57	i	?	?	10µM*	27%
Oc1cccc(C=NCc2ccccc2)c1O	/	/	/	5µM*	/	/
CC(C)(C)OC(=O)N1CC=C2C(C#N)=C(N)C(C#N)(C#N)C(c3cccs3)C2C1 (stereo unspecified)	>57	?	-4%	?	55%	19%
CCn1c(N)c(C(=O)NCC2CCCO2)sc1=S (stereo unspecified)	>57	>77	0%	10µM*	7%	5%
SMILES	Bst PK mod	GBA activity	Hsp90 Hop PPI	15-hLO inh	Tau filament bind	USP2a inh
Oc1ccc2[nH]ccc2c1	>57	>77	-5%	?	20µM*	33%
COc1ccc(OC)c(NC(=O)C2CCN(S(=O)(=O)c3c(C)noc3C)CC2)c1	>57	>77	-1%	-2%	4%	8%
COc1ccc(Cl)cc1N=Nc1ncc[nH]1	/	/	-9%	-15%[25.6 µM]	40µM*	/
Cc1noc(/C=C/N(C)C)c1S(=O)(=O)N1CCCC(C(=O)NCc2ccc(F)cc2)C1 (stereo unspecified)	/	/	?	-19%	83%	/
Cc1ccc(CNC(=O)C2CC(=O)OC23CCCC3)c(C)c1 (stereo unspecified)	>57	>77	-8%	-21%	-12%	16%
Cc1cc(C(=O)OCC(=O)Nc2cc(C)on2)c2ccccc2n1	>57	>77	-3%	4%	1%	-3%
Cn1c(=O)n(Cc2ccccc2F)c(=O)c2c1nc1n2CCCN1CCc1ccccc1	>57	14*	-5%	-5%	1%	8%
Cc1coc2cc3oc(=O)c4c(c3cc12)CCCC4	/	/	-9%[11 µM]	-12%[11.4 µM]	120%[11.4 µM]	21%[7.66 µM]
COc1ccc2[nH]cc(CCNc3ccnc(-c4cccc(NS(C)(=O)=O)c4)n3)c2c1	/	/	-17%	20µM*	-13%	14%
CC(=O)CCc1oc2ccc(NC(C)=O)cc2c1-c1ccc(C)o1	>57	>77	-9%	16µM*	8%	4%
O=c1cc(C(F)F)oc2c1ccc1ccccc12	/	/	0%	13µM*	-13%	-4%
CCC(=O)Nc1cc2nn(-c3ccccc3)nc2cc1Cl	/	>77	-2%	0%	6%	4%
C=C(C)C1CCC(C)=C1COC(=O)Nc1ccccc1 (stereo unspecified)	/	/	/	6.3µM*	/	/
COC(=O)C1=C(C)N(C2CCCC2)C(=O)C1(NC(C)=O)C(F)(F)F (stereo unspecified)	/	>77	-11%	3%	146%	20%
O=C(Nc1cccs1)NC1CCCC1	>57	>77	-21%	13µM*	-12%	12%
COc1ccc2[nH]cc(CCNc3nc(-c4ccoc4)nc4ccccc34)c2c1	/	/	-12%	-6%	4µM*	?
O=c1cc(-c2ccccc2)oc2ccccc12	/	/	2%	-25%	-20%	/
CCN(CC)c1nc(C#N)cc(-c2ccc(OC)cc2)n1	>57	i	25µM*	-17%	13µM*	-11%
CN(Cc1ccccc1)c1nc2c(c(=O)n(C)c(=O)n2C)n1CCSc1ncccn1	/	/	0%	2%	6%	/
CC(=O)NC12CC3CC(C1)CC(C(=O)OCC(=O)Nc1ncc(Cl)c(C)c1Cl)(C3)C2	>57	>77	-4%	-8%	-22%	30%
CC1CCCC(C)N1C(=O)c1cc(-c2ccc(Cl)c(Cl)c2)on1 (stereo unspecified)	7.7*	>77	?	-12%	3%	-10%
COc1ccccc1N1CCN(S(=O)(=O)c2c(C)ccc3nsnc23)CC1	2.9*	>77	-15%	-9%	?	10%
Cc1ncc([N+](=O)[O-])n1C[C@H](O)CCl	/	/	-3%[26 µM]	2%[25.6 µM]	-6%[25.6 µM]	-2%[17.1 µM]
CSc1nc2c(c(=O)n1-c1ccc(F)cc1)SCC2	>57	>77	0%	-3%	7%	2%
COc1cc(C2C(C#N)=C(N)Oc3cc(O)ccc32)cc2c1OCO2 (stereo unspecified)	/	/	-7%	2%	60%	/
Cc1cc(C(=O)CN2C(=O)c3ccccc3S2(=O)=O)c(C)n1-c1ccccc1	?	>77	-8%	-5%	-8%	39%
Cc1cc(C(=O)OCC(=O)N2CCN(c3ccccc3)CC2)c2ccccc2n1	>57	>77	-9%	-4%	13µM*	22%
Cc1cc(-c2nnc(-c3cc4ccccc4oc3=O)o2)c(C)n1-c1ccccc1	>57	>77	2%	-12%	3.2µM*	33%
